“And” between values parts separate entries of the source, which are not always exact repeats. Equal entries are not always repeated. Compounds without any hit were thinned out: in the full panel of roughly 83,000, 20% have a hit.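 Compound tested at a single concentration for 48 hours in 96-well plates; a percent growth value below 10 was scored as active.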 A number with no mark means an inactive call. The source made the active and inactive calls.
The compounds below were run on 786-0 renal (assay: NCI-60 one-dose screen, 48 h (100 = growth as untreated, 0 = no growth, -100 = all killed)). Details: 10 µM unless noted.

Row | SMILES | growth
1 | O=c1ccc(Cn2c(C(F)(F)F)cc3c(Cl)ncnc32)c[nH]1 | 102%
2 | CC[C@]12C=CCN3CC[C@]4(C(=C(C(=O)OC)C1)Nc1cc(OC)c([C@@H]5[C@H]6O[C@H]6[C@@]6(CC)CC(C(=O)OC)=C7Nc8cc(O)ccc8[C@@]78CCN5[C@@H]68)cc14)[C@@H]32 | -8% (active)
3 | COc1ccc2[nH]cc(-c3cc4nc(-c5cn(C)c6ncccc56)cc(N)n4n3)c2c1 | -90.3% (active)
4 | COc1ccc2[nH]c(=O)cc(-n3ncc(C(=O)/C=C/c4cc(OC)c(OC)c(OC)c4)c3C)c2c1 | -15% (active)
5 | COc1ccc(/C=C/c2nc3ccccc3n3c(-c4cccc([N+](=O)[O-])c4)nnc23)cc1 | -74.9% (active)
6 | O=C(Nc1ccc(Cl)c(C(F)(F)F)c1)N1CCN(c2cc(-c3cn(-c4ccccc4)nc3-c3cccc(O)c3)ccn2)CC1 | 8.51% (active)
7 | O=C1Nc2ccccc2/C1=C/C(=O)c1cc2ccccc2oc1=O | 117%
8 | CN1CCN(C(=O)Oc2cc3c(c4ccccc24)[C@H](CCl)CN3C(=O)c2cc3cc(OCCCN4CCC4)ccc3[nH]2)[C@H]2CSSC[C@H]21 | -8.82% (active)
9 | NS(=O)(=O)c1ccc(Nc2nc(N/N=C/c3cc(Br)c(O)c(Br)c3)nc(Nc3ccccc3)n2)cc1 | 25.1%
10 | COc1ccc2c(c1)C(Sc1ccc(Cl)cc1)c1c(nc(N)c(C#N)c1N)O2 (stereo unspecified) | 61.8%
11 | CS(=O)(=O)Nc1cccc(-n2c(COc3ccc(OC(F)(F)F)cc3)nc3ccccc32)c1 | 110% and 103%

From PubChem BioAssay (NCI)
